# Test results: PubChem BioAssay (Tox21)
# Where “and” joins values, the source holds several entries; their conditions need not be identical. Identical values can stand only once. Records with an inconclusive call do not appear. A call without a number means that no potency is given here. More than one record can exist for a structure, and the calls need not agree. Calls of active or inactive are those of the source. Calls come from the whole dose curve; as a rule, active = well fitted curve in the direction sought with a large enough effect in the repeat runs; inconclusive = weak or mixed curves; inactive = no such curve, though single readings can be large; an effect the other way counts as inactive or inconclusive.
# Experiments:
# [1] = A CellTox Green Cytotoxicity Assay to monitor cytotoxicity in HEK293 cells - 40 hour (AID 1224871); note: nearly all actives have a fitted effect of over 45% in size
# Procedure, shortened: (§1)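 HEK293 cells, 600/well, were preincubated 5 hours and then exposed to compounds at 37 C for up to 40 hours. A cell-impermeant cyanine dye staining dead-cell DNA was read by fluorescence at 0, 8, 16, 24, 32 and 40 h time points.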
# [2] = qHTS RealTime-Glo MT Cell Viability Assay in HEK293 cells - 16 hour (AID 1224872); note: top concentration of the series differs between compounds; nearly all actives have a fitted effect of over 50% in size
# Procedure, shortened: (§2)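 Viability tracked continuously by luminescence as live cells reduce a prosubstrate for NanoLuc; HEK293 cells preincubated 5 h, compound-treated at 37 C, and read at 0, 8, 16, 24, 32 and 40 h.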
# [3] = qHTS RealTime-Glo MT Cell Viability Assay in HEK293 cells - 40 hour (AID 1224874); conditions: RealTime-Glo luminescence; max response: stronger effect = lower value; note: nearly all actives have a fitted effect of over 50% in size
# Procedure, shortened: (§3)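 600 cells/well were plated with the nonlytic NanoLuc/prosubstrate reagent, pre-incubated 5 h, then given 23 nL of compound in DMSO. Incubation at 37 C for 40 h, with luminescence from viable-cell-reduced substrate read repeatedly from 0 h.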
# [4] = A CellTox Green Cytotoxicity Assay to monitor cytotoxicity in HEK293 cells - 24 hour (AID 1224875); note: series mostly up to about 77 µM; nearly all actives have a fitted effect of over 45% in size
# Procedure, shortened: as §1
# [5] = qHTS RealTime-Glo MT Cell Viability Assay in HepG2 cells - 32 hour (AID 1224877); note: nearly all actives have a fitted effect of over 55% in size; note: potency is the fitted concentration of half-maximal effect
# Procedure, shortened: (§4)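 Viability was tracked continuously by NanoLuc luminescence from prosubstrate reduced by living HepG2 cells, at successive time points over 40 h of compound exposure. Cells with reagent were preincubated 5 h at 37 °C before compound addition.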
# [6] = A CellTox Green Cytotoxicity Assay to monitor cytotoxicity in HepG2 cells - 24 hour (AID 1224878); note: nearly all actives have a fitted effect of over 45% in size
# Procedure, shortened: (§5)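 HepG2 cells, 600/well, preincubated 5 h with CellTox Green dye, then exposed to Tox21 compounds in DMSO at 37 C for up to 40 h. Dead-cell DNA fluorescence read at the indicated time point.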
# [7] = A CellTox Green Cytotoxicity Assay to monitor cytotoxicity in HepG2 cells - 40 hour (AID 1224879); note: nearly all actives have a fitted effect of over 40% in size
# Procedure, shortened: as §5
# [8] = qHTS RealTime-Glo MT Cell Viability Assay in HEK293 cells - 0 hour (AID 1224880); note: top concentration of the series differs between compounds; nearly all actives have a fitted effect of over 45% in size
# Procedure, shortened: as §3
# [9] = A CellTox Green Cytotoxicity Assay to monitor cytotoxicity in HEK293 cells - 32 hour (AID 1224881); note: nearly all actives have a fitted effect of over 40% in size
# Procedure, shortened: as §1
# [10] = A CellTox Green Cytotoxicity Assay to monitor cytotoxicity in HepG2 cells - 0 hour (AID 1224882); note: nearly all actives have a fitted effect of over 35% in size
# Procedure, shortened: as §5
# [11] = A CellTox Green Cytotoxicity Assay to monitor cytotoxicity in HepG2 cells - 32 hour (AID 1224883); note: nearly all actives have a fitted effect of over 50% in size
# Procedure, shortened: as §5
# [12] = A CellTox Green Cytotoxicity Assay to monitor cytotoxicity in HEK293 cells - 8 hour (AID 1224884); note: nearly all actives have a fitted effect of over 35% in size
# Procedure, shortened: as §1
# [13] = qHTS RealTime-Glo MT Cell Viability Assay in HepG2 cells - 16 hour (AID 1224885); note: nearly all actives have a fitted effect of over 50% in size
# Procedure, shortened: as §4
# [14] = qHTS RealTime-Glo MT Cell Viability Assay in HEK293 cells - 8 hour (AID 1224887)
# Procedure, shortened: as §3
# [15] = A CellTox Green Cytotoxicity Assay to monitor cytotoxicity in HEK293 cells - 16 hour (AID 1224888); note: nearly all actives have a fitted effect of over 35% in size
# Procedure, shortened: as §1
# [16] = qHTS RealTime-Glo MT Cell Viability Assay in HepG2 cells - 0 hour (AID 1224889); note: nearly all actives have a fitted effect of over 50% in size
# Procedure, shortened: as §4
# [17] = A CellTox Green Cytotoxicity Assay to monitor cytotoxicity in HepG2 cells - 8 hour (AID 1224890); note: nearly all actives have a fitted effect of over 45% in size
# Procedure, shortened: as §5
# [18] = qHTS RealTime-Glo MT Cell Viability Assay in HEK293 cells - 24 hour (AID 1224886)
# Procedure, shortened: as §2
Structure (SMILES),Potency [1],Potency [2],max response [3],Potency [4],Potency [5],Potency [6],Potency [7],outcome [8],Potency [9],Potency [10],Potency [11],Potency [12],Potency [13],Potency [14],Potency [15],Potency [16],Potency [17],Potency [18]
O=S(=O)(O)O,inactive,inactive,-2.52% (inactive) [middle of 6 runs],inactive,inactive,inactive,inactive,inactive,inactive,inactive,inactive,inactive,inactive,inactive,inactive,inactive,inactive,
CCCCn1cc[n+](C)c1,inactive,inactive,,inactive,inactive and 44.3 µM (active),inactive,inactive,inactive,inactive,inactive,inactive,inactive,inactive,inactive,inactive,inactive,inactive,
O=C(O)CCl,inactive,inactive,1.08% (inactive) and -1.37% (inactive),inactive,inactive,inactive,inactive,inactive,inactive,inactive,inactive,inactive,inactive,inactive,inactive,inactive,inactive,inactive
